From PubChem
NALP3 yeast inh: NALP3 inflammasome inhibitors in reconstituted yeast, primary screen, luminescence, uHTS; inhibition, % at 10 µM; Yeast reconstituted NLRP3/ASC/caspase-1, beta-gal luminescence, 24 h; AID 2825, 2010; 0.39% of 330,000 active;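 active = inhibition of 50% or more; inactive = inhibition below 50%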;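 also: plate controls were induced DMSO wells for no effect and uninduced yeast grown without galactose for full effect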
tim10-1 inh: growth inhibitors of tim10-1 mutant yeast, primary screen, luminescence, uHTS; S. cerevisiae tim10-1 ts strain growth, BacTiter-Glo, 24 h; 2.2% of 330,000 active; inhibition, % at 20 µM; AID 463190, 2010;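 active = inhibition of at least 40%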;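 also: mutant grown at 25 °C; 0% = DMSO wells with yeast and 100% = wells holding no yeast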
tim23-1 inh: growth inhibitors of tim23-1 mutant yeast, primary screen, luminescence, uHTS; S. cerevisiae tim23-1 growth, BacTiter-Glo luminescence, 24 h; inhibition, % at 20 µM; 1.3% of 330,000 active; AID 463212, 2010;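 active = growth inhibition of the mutant yeast at or above 50%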;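 also: temperature-sensitive mutant grown at 25 °C; plate controls were DMSO-treated mutant yeast for no effect and medium wells lacking yeast for full effect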
NALP1 yeast inh: NALP1 inflammasome inhibitors in reconstituted yeast, colorimetric, S. cerevisiae, triplicate retest; 0.61% of 280,000 active; inhibition, % at 10 µM; AID 2071, 2009; S. cerevisiae NALP1/ASC/caspase-1 growth, X-gal OD620, 72 h; in the data active = inhibition mostly above about 24%, no sharp cut-off; inactive = mostly below about 32%
TIM10 inh: growth inhibitors of isogenic TIM10 control yeast, primary screen, counter-screen for tim10-1 yeast inhibitor project, luminescence, uHTS; S. cerevisiae TIM10 strain growth, BacTiter-Glo luminescence, 24 h; inhibition, % at 10 µM; 1.4% of 330,000 active; AID 463195, 2010;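 active = inhibition of 40% or more at the single tested concentration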;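 also: wild-type TIM10 isogenic control strain grown at permissive 25 °C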
tim10 confirm: growth inhibitors of wild-type TIM10 yeast, confirmation, counter-screen for tim10-1 synthetic lethality project, single concentration, luminescence, S. cerevisiae; shares compounds with TIM10 inh; S. cerevisiae tim10 strain growth, BacTiter-Glo luminescence, 24 h; inhibition, % at 10 µM; 63% of 4,600 active; AID 463215, 2010;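 active = inhibition of yeast growth at or above a set limit in either of two replicates at 10 µM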;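 also: this counterscreen used the strain with wild-type TIM10; 0% = yeast with DMSO and 100% = medium wells lacking yeast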
* hit, by the source's call. Rows were chosen to be rich in hits. Some 4% of all compounds tested hit in one or more screens of this group.

For CCc1ccc(-n2nc3cc(C)c(N)cc3n2)cc1 the results were NALP3 yeast inh 24, tim10-1 inh 24, tim23-1 inh 24, NALP1 yeast inh 5 and TIM10 inh 13.
For OCc1cn(-c2ccccc2)nc1-c1ccc2c(c1)OCCO2 the results were NALP3 yeast inh 23, tim10-1 inh 22, tim23-1 inh -14, NALP1 yeast inh 9 and TIM10 inh 2.
`O=C(COc1cccc(OC(F)F)c1)Nc1ccc(SC(F)F)cc1` gave NALP3 yeast inh 34, tim10-1 inh 38, tim23-1 inh 44, NALP1 yeast inh 8, TIM10 inh 50* and tim10 confirm 39*.
For N#C/C(C(=O)N1CCCCC1)=C1/N=C(N)c2ccccc21 the results were NALP3 yeast inh 11, tim10-1 inh 2, tim23-1 inh 14, NALP1 yeast inh 27 and TIM10 inh 4.
For CC(=O)c1c(C)[nH]c(C(=O)OCC(=O)NCc2cccs2)c1C the results were NALP3 yeast inh 5, tim10-1 inh 13, tim23-1 inh 0 and TIM10 inh 4.
For OCCC1CN(Cc2nc3ccccc3s2)CCN1C1CCCC1 (centres undefined) the results were NALP3 yeast inh 3, tim10-1 inh -5, tim23-1 inh 6, NALP1 yeast inh 15 and TIM10 inh 10.
`CCN1C(=O)CC(N2CCC(Nc3ccc(OC)cc3)CC2)C1=O` (centres undefined) gave NALP3 yeast inh -11, tim10-1 inh 0, tim23-1 inh 9, NALP1 yeast inh 17 and TIM10 inh -5.
Screening CCc1cccc(CC)c1NC(=S)NCc1ccc2c(c1)OCO2 returned NALP3 yeast inh 6, tim10-1 inh 39, tim23-1 inh 37, NALP1 yeast inh 23, TIM10 inh 41* and tim10 confirm 0.
Screening Cc1ccc(C(=O)/C=C/c2ccc(F)cc2)o1 returned NALP3 yeast inh 2, tim10-1 inh 12, tim23-1 inh 18, NALP1 yeast inh 20 and TIM10 inh 12.
For Cc1ccc(N(CC(=O)Nc2ccc(F)c(Cl)c2)S(=O)(=O)c2c(C)noc2C)cc1 the results were NALP3 yeast inh -22, tim10-1 inh 38, tim23-1 inh 18, NALP1 yeast inh -6, TIM10 inh 64* and tim10 confirm 61*.
For CCC(=O)NC(=S)Nc1cccc(Cl)c1N1CCCCC1 the results were NALP3 yeast inh -59, tim10-1 inh 37, tim23-1 inh 38, NALP1 yeast inh 5, TIM10 inh 47* and tim10 confirm 38*.
`COc1ccc(CN(C)Cc2c(O)ccc3ccccc23)cc1` gave NALP3 yeast inh 12, tim10-1 inh 15, tim23-1 inh 6, NALP1 yeast inh -18 and TIM10 inh 17.
CC(C)Cc1nnc(NC(=O)c2ccc3c(c2)OCCO3)s1 was read as NALP3 yeast inh 14, tim10-1 inh 32, tim23-1 inh 37 and TIM10 inh 28.
For CC(C)c1ccc(NC(=O)C2CC3CCC2C3)cc1 (centres undefined) the results were NALP3 yeast inh 44, tim10-1 inh -15, tim23-1 inh 37, NALP1 yeast inh 17 and TIM10 inh 22.
For N/C(=N\OC(=O)c1ccc2ccccc2c1)c1ccc(Br)cc1 the results were NALP3 yeast inh 1, tim10-1 inh 28, tim23-1 inh 9, NALP1 yeast inh 20 and TIM10 inh 13.
Screening N/C(=N\OC(=O)C12CC3CC(CC(C3)C1)C2)c1cccnc1 returned NALP3 yeast inh 16, tim10-1 inh 35, tim23-1 inh 38, NALP1 yeast inh 0 and TIM10 inh 34.
COc1ccc2nc3sc(C(=O)NCCCN4CCc5ccccc5C4)cc3cc2c1 was read as NALP3 yeast inh -3, tim10-1 inh 14, tim23-1 inh 43, NALP1 yeast inh -1, TIM10 inh 49* and tim10 confirm 57*.
Cc1ccc(CNC(=O)c2cn(C3CCCCC3)c(=O)c3c2c2ccccc2n3C)o1 was read as NALP3 yeast inh 7, tim10-1 inh 26, tim23-1 inh 26, NALP1 yeast inh -8, TIM10 inh 43* and tim10 confirm -10.
Screening O=C(Nc1ccc(S(=O)(=O)N2CCCCCC2)cc1)c1ccc(Br)o1 returned NALP3 yeast inh 16, tim10-1 inh 40, tim23-1 inh 40, NALP1 yeast inh 15, TIM10 inh 56* and tim10 confirm 50*.
Cc1ccc(-c2nnc(NC(=O)c3ccc([N+](=O)[O-])o3)o2)c(C)c1 was read as NALP3 yeast inh 10, tim10-1 inh 9, tim23-1 inh 7 and TIM10 inh -19.
Screening COc1ccc2c(c1)C(=NO)c1cc(OC)ccc1-2 returned NALP3 yeast inh 44, tim10-1 inh 38, tim23-1 inh 10, TIM10 inh 45* and tim10 confirm 38*.
For CCOC(=O)c1cnn(-c2ccc(NS(=O)(=O)c3ccc(Cl)cc3)cc2)c1C(F)(F)F the results were NALP3 yeast inh 14, tim10-1 inh 27, tim23-1 inh 28, NALP1 yeast inh -13, TIM10 inh 52* and tim10 confirm 6.
`CC1(C)CC2CC(C)(CN2S(=O)(=O)c2cccc(C(N)=O)c2)C1` (centres undefined) gave NALP3 yeast inh 10, tim10-1 inh 17, tim23-1 inh 29 and TIM10 inh 2.
O=C1c2ccccc2-c2nnc(-c3ccc(O)cc3)cc21 was read as NALP3 yeast inh 23, tim10-1 inh 27, tim23-1 inh 17, NALP1 yeast inh 4, TIM10 inh 50* and tim10 confirm 31*.
For COc1cc(/C=C/C(=O)c2ccc(F)cc2)cc(OC)c1OC the results were NALP3 yeast inh -15, tim10-1 inh 39, tim23-1 inh 48, NALP1 yeast inh 13, TIM10 inh 42* and tim10 confirm 42*.
`Cc1ccc(-n2nc(C)cc2Nc2ncc(Cl)cc2Cl)cc1` gave NALP3 yeast inh 28, tim10-1 inh 33, tim23-1 inh 31, NALP1 yeast inh 28 and TIM10 inh 14.
For CNc1nc(NN)nc(Nc2ccccc2)n1 the results were NALP3 yeast inh 20, tim10-1 inh 16, tim23-1 inh -2, NALP1 yeast inh 3, TIM10 inh 96* and tim10 confirm 6.
`CCCCNC(=S)N/N=C/c1cccc(OCC)c1O` gave NALP3 yeast inh 2, tim10-1 inh -4, tim23-1 inh -1, NALP1 yeast inh 5 and TIM10 inh -18.
